In PubChem BioAssay (Tox21):
A number with no mark means an inactive call. Results filed as inconclusive are left out. Entries that show only a call come without a potency. Active and inactive are the calls of the source. Unless noted, the call rests on the fitted dose curve; in most records, active means well fitted curve in the direction sought with a large enough effect in the repeat runs; inconclusive means weak or mixed curves; inactive means no such curve, though single readings can be large; an effect the other way counts as inactive or inconclusive.

Key:
[1] = qHTS assay to identify small molecule agonists of H2AX (AID 1224845; active means well fitted activation curve with a large enough effect in the signal ratio in the repeat runs, not every such curve was filed as active; the % refers to the signal ratio)
How it was run: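 Phospho-H2AX Ser139 measured by HTRF (ex 320 nm; em 665 and 620 nm) after 24 hr antibody incubation. Compounds, 15 concentrations, 0.76% DMSO, were applied to CHO-K1 cells for 3hr at 37C before lysis.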

[2] = qHTS assay to identify small molecule agonists of the hypoxia (HIF-1) signaling pathway (AID 1224846; active means well fitted activation curve with a large enough effect in the signal ratio in the repeat runs, not every such curve was filed as active; the % refers to the signal ratio)
How it was run: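 Reporter induction in HRE-bla ME-180 cells is taken as agonism: cells sit 5 hrs after plating, receive compounds or DMSO only, incubate 17 hrs at 37C under 5% CO2, and are loaded with CCF4-AM for beta-lactamase FRET measurement.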

[3] = qHTS RealTime-Glo MT Cell Viability Assay in HepG2 cells - 24 hour (AID 1224867); further: nearly all actives have a fitted effect of over 50% in size
How it was run: (§1)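 Cell number in HepG2 cultures estimated from NanoLuc luminescence generated by metabolic reduction of a prosubstrate by living cells. The homogeneous, nonlytic format allowed repeated reads at 0, 8, 16, 24, 32 and 40 h of compound exposure.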

[4] = qHTS RealTime-Glo MT Cell Viability Assay in HEK293 cells - 32 hour (AID 1224868); further: top concentration of the series differs between compounds; nearly all actives have a fitted effect of over 50% in size
How it was run: (§2)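 Homogeneous bioluminescent viability format in HEK293 cells (600 cells/well). Following 5 h at 37 C/5% CO2, 23 nL compound was pintooled; the signal was measured repeatedly during 40 h incubation.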

[5] = A CellTox Green Cytotoxicity Assay to monitor cytotoxicity in HEK293 cells - 0 hour (AID 1224869); further: nearly all actives have a fitted effect of over 50% in size
How it was run: (§3)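 Tox21 screen in HEK293: membrane-impermeant cyanine dye fluoresces on binding dead-cell DNA; compound pinned 5 h post-seeding, plates held at 37 C, signal read repeatedly through 40 h.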

[6] = qHTS RealTime-Glo MT Cell Viability Assay in HepG2 cells - 40 hour (AID 1224870); further: nearly all actives have a fitted effect of over 50% in size
How it was run: (§4)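 Real-time viability: cells seeded at 600 per well together with NanoLuc and cell-permeant prosubstrate, compounds added after 5 h incubation. Luminescence tracked at 0, 8, 16, 24, 32 and 40 h of exposure.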

[7] = A CellTox Green Cytotoxicity Assay to monitor cytotoxicity in HEK293 cells - 40 hour (AID 1224871); further: nearly all actives have a fitted effect of over 45% in size; further: potency means the concentration at half of the fitted maximal effect
How it was run: as §3

[8] = qHTS RealTime-Glo MT Cell Viability Assay in HEK293 cells - 16 hour (AID 1224872)
How it was run: as §2

[9] = A CellTox Green Cytotoxicity Assay to monitor cytotoxicity in HEK293 cells - 24 hour (AID 1224875); further: nearly all actives have a fitted effect of over 45% in size; further: potency means the concentration at half of the fitted maximal effect
How it was run: as §3

[10] = A CellTox Green Cytotoxicity Assay to monitor cytotoxicity in HepG2 cells - 16 hour (AID 1224876); further: nearly all actives have a fitted effect of over 45% in size; further: potency means the concentration at half of the fitted maximal effect
How it was run: (§5)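 Measurements at 0, 8, 16, 24, 32 and 40 h of treatment captured CellTox Green fluorescence in HepG2 cells that had been co-plated with reagent and preincubated 5 h at 37 C/5% CO2.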

[11] = A CellTox Green Cytotoxicity Assay to monitor cytotoxicity in HepG2 cells - 24 hour (AID 1224878); further: nearly all actives have a fitted effect of over 45% in size; further: potency means the concentration at half of the fitted maximal effect
How it was run: as §5

[12] = A CellTox Green Cytotoxicity Assay to monitor cytotoxicity in HepG2 cells - 40 hour (AID 1224879); further: nearly all actives have a fitted effect of over 40% in size; further: potency means the concentration at half of the fitted maximal effect
How it was run: as §5

[13] = qHTS RealTime-Glo MT Cell Viability Assay in HEK293 cells - 0 hour (AID 1224880)
How it was run: (§6)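 HEK293 + NanoLuc + prosubstrate, 600 cells/well; 5 h, 37 C/5% CO2; compound 23 nL in DMSO by pintool; 37 C; luminescence read at 0, 8, 16, 24, 32 and 40 h time points.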

[14] = A CellTox Green Cytotoxicity Assay to monitor cytotoxicity in HEK293 cells - 32 hour (AID 1224881); further: nearly all actives have a fitted effect of over 40% in size; further: potency means the concentration at half of the fitted maximal effect
How it was run: as §3

[15] = qHTS assay to identify small molecule agonists of H2AX - cell viability counter screen (AID 1224847; calls by dose curve;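 further: wild-type CHO-K1 cells; top concentration of the series differs between compounds; nearly all actives have a fitted effect of over 30% in size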)
How it was run: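 Counter-screen for viability: CellTiter-Glo ATP luminescence read after 3 h compound treatment (15-point titration, 0.76% DMSO final) of CHO-K1 cells at 37C, with 30 min room-temperature reagent incubation.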

[16] = qHTS RealTime-Glo MT Cell Viability Assay in HepG2 cells - 8 hour (AID 1224873); further: nearly all actives have a fitted effect of over 55% in size
How it was run: as §4

[17] = qHTS RealTime-Glo MT Cell Viability Assay in HEK293 cells - 40 hour (AID 1224874); settings: RealTime-Glo luminescence; max response: hits give low values; further: nearly all actives have a fitted effect of over 50% in size
How it was run: as §6

[18] = qHTS RealTime-Glo MT Cell Viability Assay in HepG2 cells - 32 hour (AID 1224877); further: nearly all actives have a fitted effect of over 55% in size
How it was run: as §1

SMILES	Potency [1]	outcome [2]	Potency [3]	Potency [4]	Potency [5]	Potency [6]	Potency [7]	Potency [8]	Potency [9]	Potency [10]	Potency [11]	Potency [12]	outcome [13]	Potency [14]	Potency [15]	Potency [16]	max response [17]	Potency [18]
COCc1cnc(C2=NC(C)(C(C)C)C(=O)N2)c(C(=O)O)c1 (stereo unspecified)	inactive	inactive	inactive	inactive	inactive	inactive	inactive	inactive	inactive	inactive	inactive	inactive	inactive	inactive	–	–	–	–
CCC1(CCC(C)C)C(=O)NC(=O)NC1=O	inactive	inactive	inactive	–	inactive	inactive	inactive	inactive	inactive	inactive	inactive	inactive	inactive	inactive	inactive	inactive	-4.01%	inactive
O=CC=O	inactive	inactive	inactive	–	–	inactive	inactive	inactive	inactive	inactive	inactive	inactive	inactive	inactive	inactive	–	2.31%	inactive
CCCC[P+](CC)(CCCC)CCCC (tested in a mixture with another compound)	inactive	inactive	inactive	–	inactive	inactive	inactive	–	–	inactive	inactive	inactive	inactive	–	inactive	inactive	–	inactive
C=CC(=O)NC(C)(C)CC(C)=O	inactive	inactive	inactive	–	inactive	inactive	inactive	inactive	inactive	inactive	inactive	inactive	inactive	inactive	inactive	inactive	–	–
CCCCCBr	inactive	inactive	inactive	–	–	inactive	inactive	–	inactive	inactive	inactive	inactive	inactive	inactive	inactive	inactive	–	inactive
Clc1ccc2ccccc2c1	inactive	inactive	inactive	–	inactive	inactive	–	–	50.5 µM (active)	inactive	inactive	inactive	inactive	50.5 µM (active)	inactive	–	–	inactive
CCCCC1C(=O)NC(=O)N(C2CCCCC2)C1=O (stereo unspecified)	inactive	inactive	inactive	–	inactive	inactive	inactive	inactive	inactive	inactive	inactive	inactive	inactive	inactive	inactive	inactive	-0.655%	inactive
CC(O)CN1CCN(CC(=O)[O-])CCN(CC(=O)[O-])CCN(CC(=O)[O-])CC1.[Gd+3] (stereo unspecified)	inactive	inactive	inactive	–	inactive	inactive	inactive	inactive	inactive	inactive	inactive	inactive	inactive	inactive	inactive	inactive	3.85%	inactive
C1CCNCC1	inactive	inactive	inactive	–	–	inactive	inactive	inactive	inactive	inactive	inactive	inactive	inactive	inactive	inactive	inactive	0.2%	inactive
O=S(=O)(Cl)Cl	inactive	inactive	inactive	–	–	inactive	inactive	inactive	inactive	inactive	inactive	inactive	inactive	inactive	inactive	inactive	15.4%	inactive
CC(=O)OC(c1ccccc1)C(Cl)(Cl)Cl (stereo unspecified)	inactive	inactive	inactive	inactive	–	inactive	19.5 µM (active)	inactive	19.5 µM (active)	21.9 µM (active)	21.9 µM (active)	21.9 µM (active)	inactive	19.5 µM (active)	–	–	-15.9%	inactive
CC(C)c1ccc(OP(=O)(Oc2ccc(C(C)C)cc2)Oc2ccc(C(C)C)cc2)cc1	inactive	inactive	inactive	–	inactive	inactive	inactive	inactive	inactive	inactive	inactive	inactive	inactive	inactive	inactive	inactive	-29.6%	inactive
C[N+]1(CCF)[C@@H]2CC[C@H]1CC(OC(=O)C(O)(c1ccccc1)c1ccccc1)C2 (stereo partly specified)	inactive	inactive	inactive	–	–	inactive	inactive	inactive	inactive	inactive	inactive	inactive	inactive	inactive	inactive	–	2.19%	inactive
Nc1ccccc1C(=O)OCC(O)CO (stereo unspecified)	inactive	inactive	inactive	–	inactive	inactive	inactive	inactive	inactive	inactive	inactive	inactive	inactive	inactive	inactive	inactive	9.15%	inactive
